Screens: PubChem BioAssay, National Center for Advancing Translational Sciences (NCATS)
Sampled rows, rich in hits. Any-hit rate of the full collection: about 3.2%.
AMA1-RON2 inh = disrupts binding of P. falciparum AMA1 to RON2. AlphaScreen AMA1-biotinylated RON2 peptide binding. AID 720542. Potency, µM (top dose mostly 58.2 µM), for the others: top-dose activity change, negative = inhibition, usual class: inhibitors. 0.2% of 360,000 active;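 note: 0% = vehicle wells and -100% = peptide control; nearly all actives have a fitted effect of over 45% in size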
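AMA1 (3D7) with his tag at 25 nM final met compounds first, then biotinylated RON2 peptide at 25 nM; detection used donor plus acceptor beads, 10 µg/mL apiece, read by AlphaScreen after 30 min at room temperature.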
AmpC inh no detg = inhibitors of E. coli AmpC beta-lactamase without detergent. P00811. AmpC nitrocefin hydrolysis, absorbance 480 nm, 0.0001% Triton. Potency, µM (series often up to 57.1 µM), for inactives: at the highest dose activity change, negative = inhibition, usual class: inhibitors. 0.52% of 330,000 active. AID 485341;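 note: plate controls were no compound for no effect and no enzyme for full effect; nearly all actives have a fitted effect of over 20% in size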
Target sequence (P00811 whole entry, looked up): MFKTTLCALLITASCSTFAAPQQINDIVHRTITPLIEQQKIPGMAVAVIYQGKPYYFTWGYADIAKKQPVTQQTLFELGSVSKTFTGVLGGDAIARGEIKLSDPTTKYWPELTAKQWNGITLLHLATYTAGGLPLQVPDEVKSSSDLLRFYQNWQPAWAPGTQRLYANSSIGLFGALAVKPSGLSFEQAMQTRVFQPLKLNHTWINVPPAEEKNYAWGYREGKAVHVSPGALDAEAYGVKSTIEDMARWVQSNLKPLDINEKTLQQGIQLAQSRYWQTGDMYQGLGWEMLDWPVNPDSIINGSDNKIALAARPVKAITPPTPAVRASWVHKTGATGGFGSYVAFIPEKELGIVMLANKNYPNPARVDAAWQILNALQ
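AmpC (5.3 nM in the dispensed reagent) in 20 mM phosphate pH 7.0 with 0.01% (detergent screen) or 0.0001% Triton X-100 was preincubated with compounds for 15 min at room temperature. Nitrocefin was then added from an 800 uM solution, and hydrolysis was followed at 480 nm.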
Sm TGR block = inhibitors of Schistosoma mansoni thioredoxin glutathione reductase; purified TGR, DTNB reduction, TNB absorbance 405 nm; Potency, µM (top dose mostly 114 µM), without a hit: at the top dose activity change, negative = inhibition, most hits filed as inhibitors; 3% of 360,000 active; Q962Y6; note: nearly all actives have a fitted effect of over 60% in size
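First, TGR (20 nM dispensed) and NADPH were mixed with compound. Second, a 15 min room-temperature incubation followed. Third, further NADPH and then DTNB were added to start the reaction. Finally, TNB absorbance was monitored kinetically.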
RE007 growth inh = less growth of the S. pombe RE007 Vpr strain | S. pombe RE007 Vpr strain, BacTiter-Glo ATP luminescence, 24 h | 0.21% of 360,000 active | Potency, µM (titrated, usually from 92.2 µM), for inactives: at the highest dose activity change, negative = less growth, most hits filed as inhibitors; active = well fitted falling curve with a large enough effect; inconclusive = small, poorly fitted or top-dose-only effect; inactive = no such curve, though single readings can be large or run the other way; note: nearly all actives have a fitted effect of over 50% in size
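Fission yeast strain RE007, carrying one chromosomally integrated HIV-1 vpr copy, was seeded at OD 0.01 in PMG+AL medium with 23 nL pinned compound. After 24 h at 30 °C and 99% humidity, viability was read by BacTiter-Glo luminescence.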
AmpC inh detg = AmpC beta-lactamase inhibition with detergent present | P00811 | AmpC hydrolysis of nitrocefin, absorbance 480 nm, 0.01% Triton | Potency, µM (series often up to 114 µM), for inactives: at the top dose activity change, negative = inhibition, actives largely listed as inhibitors | AID 485294 | 0.041% of 370,000 active;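 note: 0% = no-compound wells and -100% = no-enzyme wells; nearly all actives have a fitted effect of over 25% in size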
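AmpC (5.3 nM in the dispensed reagent) in 20 mM phosphate pH 7.0 with 0.01% (detergent screen) or 0.0001% Triton X-100 was preincubated with compounds for 15 min at room temperature. Nitrocefin was then added from an 800 uM solution, and hydrolysis was followed at 480 nm.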
An asterisk follows results filed as active; ? = inconclusive; nt = no result given; [ ] = dose if it differs, or a comment. Unless noted, calls come from the whole dose curve; as a rule, active = well fitted curve in the direction sought with a large enough effect; inconclusive = small, poorly fitted or top-dose-only effect, or another doubt; inactive = no such curve, though single readings can be large; an effect the other way counts as inactive or inconclusive. Unless noted, % is set by controls: 0 for no effect and ±100 for the full control effect; potency is the fitted concentration of half-maximal effect.

SMILES	AMA1-RON2 inh	AmpC inh no detg	Sm TGR block	RE007 growth inh	AmpC inh detg
O=C(CS(=O)(=O)c1cccc2nsnc12)Nc1ccc(F)cc1	nt	nt	0%	nt	1%
CN1CC(C(=O)c2ccc(Cl)cc2)C(c2ccc(Cl)cc2Cl)C1 (stereo not given)	32µM*	80%	18%	-16%	11%
O=S(=O)(c1cnc(Cl)c(Cl)c1)N1CCCc2ccccc21	10%	-32%	?	-1%	-6%
COc1ccc(C(=O)Nc2ccc(S(=O)(=O)NCc3ccco3)cc2)cc1OC	-15%	-11%	0%	-7%	-18%
Clc1ccc(CSc2cc3c(nn2)-c2ccccc2CC3)cc1Cl	24%	0.32µM*	3%	4%	5%
CCC1CCCCN1S(=O)(=O)c1ccc(NC(=O)c2nc(S(C)(=O)=O)ncc2Cl)cc1 (stereo not given)	-8%	-5%	2µM*	-9%	?
COc1ccc(CCN(C)Cc2c(O)ccc3cc(Br)ccc23)cc1OC	2%	40%	4µM*	-18%	-2%
Cc1ccc(-n2cc(CNCCN3CCOC3=O)c(-c3cccc(C)c3)n2)cc1	-1%	-8%	22µM*	-5%	3%
CCn1c(=N)n(CCOc2ccc(Br)cc2)c2ccccc21	nt	nt	15%	nt	5%
O=C(N/N=C/C=C/c1ccco1)c1cnccn1	21%	-5%	10µM*	5%	3%
O=C1CC(N2CCCc3ccccc32)C(=O)N1c1ccccc1 (stereo not given)	-8%	-7%	25µM*	-9%	?
CCOC(=O)c1ccc(NC(=O)CC(=O)Nc2ccc3nc4n(c(=O)c3c2)CCCCC4)cc1	nt	nt	-1%	nt	-1%
CN1CCN(C2=C(NS(=O)(=O)c3cccs3)C(=O)c3ccccc3C2=O)CC1	-17%	-12%	-33%	-2%	3%
COc1ccccc1C(=O)NNC(=S)NC(=O)c1sc2ccccc2c1Cl	16%[11.6 µM]	-38%	-11%	1%	-11%
CC(=O)c1ccc(NC(=O)c2sc(-n3nc(C)c(Cc4ccc5c(c4)OCO5)c3C)nc2C)cc1	nt	nt	-11%	nt	16%
CCN(CC)/C(Sc1ccccc1)=C(\C(Cl)=C(Cl)Cl)[N+](=O)[O-]	-16%	-4%	22µM*	1%	-14%
CSc1ncc(Cl)c(C(=O)Nc2ccc(NC(C)=O)cc2)n1	3%	-28%	0%	8%	2%
COc1ccc2c(c1)c(=O)c(C(=O)c1ccc(F)cc1)cn2CC(=O)Nc1ccc2c(c1)OCCO2	nt	nt	2%	nt	4%
COc1ccc(NC(=O)/C(=C\c2ccco2)NC(=O)c2ccco2)cc1	0%	-25%	-27%	-8%	-1%
CC(=Nc1ccc(O)cc1)c1sc2ccccc2c1O	-7%	-39%	-3%	22%	-4%
COc1cc(NC(=O)CSc2nc3ccccc3cc2C)c(C(=O)O)cc1OC	15%	-22%	7%	-2%	-8%
CCOC(=O)c1c(C)oc2c1c(C(c1cccnc1)N1CCCCC1)c(O)c1ccccc12 (stereo not given)	7%	-5%	0.71µM*	-5%	-12%
COc1cccc(N2CCN(C3CC(=O)N(c4cccc(Cl)c4)C3=O)CC2)c1 (stereo not given)	6%	57%	45µM*	?	?
CCOc1ccccc1NC(=O)N1CCC(NC(=O)c2cccc(C)c2)CC1	5%	-6%	25µM*	10%	?
O=S(=O)(N/N=C/c1ccc(N2CCOCC2)cc1)c1ccc(Br)cc1	-1%	11µM*	1%	-21%	?
SMILES	AMA1-RON2 inh	AmpC inh no detg	Sm TGR block	RE007 growth inh	AmpC inh detg
Cc1ccccc1NC(=O)CCN1C(=O)c2ccccc2Sc2ncccc21	nt	nt	-35%	nt	?
O=C(NCc1ccco1)C12CC3CC(C1)CC(C(=O)NCc1ccco1)(C3)C2	0%	-16%	40µM*	4%	-8%
O=C(NC(=S)Nc1ccc2c(c1)OCCO2)c1ccccc1F	26%	-28%	?	9%	-10%
Cc1ccccc1S(=O)Cc1ccc(C(=O)N2CCN(c3cccc(C)c3C)CC2)o1 (stereo not given)	nt	nt	3%	nt	-7%
COc1ccc(C2=CC(c3ccco3)n3ncnc3N2)cc1 (stereo not given)	25%	-24%	10µM*	-17%	-4%
CCN1C(=O)[C@H]2[C@@H](c3ccc(-c4ccc(OC)cc4)c(OC)c3)N[C@@](CC(C)C)(C(=O)OC)[C@H]2C1=O	13%	21%	nt	-10%	nt
O=C(COc1ccc(F)cc1)NCc1ccc2c(c1)CCN2C(=O)c1ccccc1	nt	nt	-2%	nt	-4%
